The results in this text go back to PubChem BioAssay AID504546 (Broad Institute, 2011).

Inconclusive results are not listed. Calls of active or inactive are those of the source.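 How the source made its calls: active means every repeat run fits a falling-signal curve with half-maximal potency within ten times top tested dose; inconclusive means runs disagree, or flat moderate drop, or poor fit; inactive means every run inactive, including signal moving upward.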

The assay is described as follows: inhibition of ADP-Glo detection reagents, dose response, artefact control for CDK5 inhibitor project, biochemical, luminescence, cherry-picked samples, set 2 (AID 504546).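 Further: 0% = DMSO wells and -100% = wells lacking ADP.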 To be noted: ADP-Glo detection reagent counter screen, 5 uM ADP; series mostly up to 30 µM; activity change, negative = inhibition: at the top concentration.
With `O=C(Nc1csc(Cc2c(Cl)cccc2Cl)n1)NN1CCOCC1`, the “activity change, negative = inhibition” value is -9.64% (inactive).

`Oc1ccc(/C=N/Nc2cccc(Cl)n2)c(O)c1`: the “activity change, negative = inhibition” value is -0.095% (inactive).

As for `Fc1ccccc1/C=N/Nc1ncnc2nc[nH]c12`, the “activity change, negative = inhibition” value is 3.58% (inactive).

Consider `COc1ccc(C(=O)c2sc(NC(C)C)nc2N)cc1OC`, for which the “activity change, negative = inhibition” value was -11% (inactive).

As to `Cc1nn(-c2ccc(Cl)cn2)c2c1C(=O)CC(C)(C)C2Br` (stereo not given), the “activity change, negative = inhibition” value was 1.63% (inactive).

In the case of `CCC(C)Oc1cc(-c2ccnc(Nc3cccc(Cl)c3)n2)ccn1` (stereo not given), the “activity change, negative = inhibition” value is 7.1% (inactive).

Regarding `ON=C1c2ccccc2-c2ccc(O)cc21`, the “activity change, negative = inhibition” value is -4.06% (inactive).

For the compound `CC(C)n1cnc2c(Nc3cccc(Cl)c3)nc(NCCCO)nc21`, the “activity change, negative = inhibition” value is -8.77% (inactive).

`CC(C)[C@H](CO)Nc1nc(Nc2ccc(Cl)c(C(=O)O)c2)c2ncn(C(C)C)c2n1`: the “activity change, negative = inhibition” value was 3.05% (inactive).

On to `COc1cccc(C(=O)N2CCN(c3ccccn3)CC2)c1`, for which the “activity change, negative = inhibition” value was 15.6% (inactive).

On to `CC(C)[C@H](CO)N(Cc1cccc(F)c1)c1nc(Nc2cccc(Cl)c2)c2ncn(C(C)C)c2n1`, for which the “activity change, negative = inhibition” value was 0.324% (inactive).

Take `COc1ccc(Nc2nc(N)c(C(=O)c3ccc(OC)cc3)s2)cc1`: the “activity change, negative = inhibition” value was -7.71% (inactive).

As for `Clc1cncc(Cl)c1N/N=C/c1ccccc1`, the “activity change, negative = inhibition” value is 3.75% (inactive).

`Oc1ccc(C=NNc2ccccn2)c(O)c1`: the “activity change, negative = inhibition” value is -9.83% (inactive).

As for `O=C1NC(=O)C(c2ccccc2[N+](=O)[O-])=C1Nc1ccc(O)c(Cl)c1`, the “activity change, negative = inhibition” value was -4.98% (inactive).

For `Cc1ccc(-n2nc(C)c3c2C(Br)C(C)(C)CC3=O)nc1` (stereo not given), the “activity change, negative = inhibition” value is 14.4% (inactive).

`COc1cc(OC)c(C(=O)N2CCN(c3ccccn3)CC2)cc1OC`: the “activity change, negative = inhibition” value was 7.42% (inactive).

`Nc1nc(Nc2ccccc2)sc1C(=O)c1ccccc1`: the “activity change, negative = inhibition” value was 17.3% (inactive).

Take `C=CCNC(=O)c1n[nH]c2c1CC(C(C)(C)CC)CC2` (stereo not given): the “activity change, negative = inhibition” value is 10.3% (inactive).

On to `CNS(=O)(=O)c1ccc2c3c(cccc13)C(=O)N2`, for which the “activity change, negative = inhibition” value was 16.5% (inactive).

As to `COc1cc(OC)cc(C(=O)N2CCN(c3ccccn3)CC2)c1`, the “activity change, negative = inhibition” value is 1.89% (inactive).

As to `CC(C)C[C@H](CO)Nc1nc(Nc2cccc(Cl)c2)c2ncn(C(C)C)c2n1`, the “activity change, negative = inhibition” value was -0.074% (inactive).

With `O=C(c1ccc2c(c1)OCO2)N1CCN(c2ccccn2)CC1`, the “activity change, negative = inhibition” value is 13% (inactive).

Turning to `CCOc1cc(C(=O)N2CCN(c3ccccn3)CC2)cc(OCC)c1OCC`, the “activity change, negative = inhibition” value is 5.42% (inactive).

On to `C=CC(=O)Nc1ccc(Nc2nc(NC3CCC(N(C)C)CC3)nc3c2ncn3C(C)C)cc1` (stereo not given), for which the “activity change, negative = inhibition” value was 7.33% (inactive).

With `O=C(O)c1ccc(/C=N/Nc2ccc(C(F)(F)F)cn2)cc1`, the “activity change, negative = inhibition” value was -6.31% (inactive).

On to `Oc1ccc(/C=N/Nc2ccc(C(F)(F)F)cn2)c(O)c1`, for which the “activity change, negative = inhibition” value is 20.8% (inactive).

With `O=[N+]([O-])c1ccc2c(c1)-c1ccccc1C2=NO`, the “activity change, negative = inhibition” value was 7.51% (inactive).

As for `Cc1[nH]nc2c1-c1nc3ccccc3nc1C(C)(C)C2`, the “activity change, negative = inhibition” value is 7.67% (inactive).

`CCc1ncc(/C=C2\C(=O)Nc3ccccc32)[nH]1`: the “activity change, negative = inhibition” value is 6.92% (inactive).

As to `C=CCNc1nc(N)c(C(=O)c2ccc3c(c2)OCO3)s1`, the “activity change, negative = inhibition” value was -0.228% (inactive).

For the compound `O=C(O)c1ccc(/C=N/Nc2ncc(C(F)(F)F)cc2Cl)cc1`, the “activity change, negative = inhibition” value was -7.53% (inactive).

As to `COc1ccc2oc(C(=O)NCCC(C)C)c(C)c2c1`, the “activity change, negative = inhibition” value is 13.2% (inactive).

Turning to `NC1=NC(=O)/C(=C/c2ccc(-c3ccc(S(N)(=O)=O)cc3)o2)S1`, the “activity change, negative = inhibition” value was 13.8% (inactive).

On to `COc1ccc2nc3c(cc2c1)c(NC(=O)CC(C)C)nn3CC(C)C`, for which the “activity change, negative = inhibition” value is -2.05% (inactive).
